{
  "source": "PubChem BioAssay (EPA / NIEHS)",
  "note": "“And” between values parts separate entries of the source, which are not always exact repeats. Equal values may be shown once. The source made the active and inactive calls. Rule for the calls: active = hit-call score of the fitted dose curve at least 0.9, where 1 is the maximum; inactive = score below 0.9.",
  "data": [
    {"read-out": "Interleukin-10 (IL10), IL10 (gene 3586)", "assay": "BSK_IMphg_IL10: BioMAP Diversity Plus: IMphg Assay for Interleukin-10 (IL10) Biomarker Activity (AID 2284294)", "settings": "primary human endothelial cells with macrophages", "protocol": "BSK_IMphg is a cell-based, multiplexed-readout assay that uses venular endothelial cells and macrophages, a human vascular primary cell, with measurements taken at 24 hours after chemical dosing in a microplate: 96-well plate.BSK_IMphg_IL10 is an assay component measured in the BSK_IMphg assay. It measures IL-10 antibody related to regulation of gene expression using ELISA technology.Data from the assay component BSK_IMphg_IL10 was analyzed at the endpoint, BSK_IMphg_IL10, in the positive analysis fitting direction relative to DMSO as the negative control and baseline of activity. Using a type of binding reporter, gain or loss-of-signal activity can be used to understand protein changes. To generalize the intended target to other relatable targets, this assay endpoint is annotated to the 'cytokine' intended target family, where the subfamily is 'interleukins'.\nThe levels of cell surface (or secreted, indicated by the prefix \"s\") biomarker endpoints were measured by ELISA. Overt cytotoxicity to cells in confluent adherent cultures (all systems other than the BT system) was assessed by measuring total protein levels using sulforhodamine B (SRB) staining in parallel cultures at the time of biomarker measurements, indicated as SRB endpoints. For proliferation assays for adherent cell types, individual cell types are cultured at sub-confluence and relative cell numbers quantified by SRB staining at time points optimized for each system (48 h: 3C and CASM3C systems; 72 h: BT and HDF3CGF systems; 96 h: SAg system). SRB was performed by staining cells with 0.1% SRB after fixation with 10% TCA and reading wells at 560 nm.Viability and proliferation of PBMC (T cells) was quantified by Alamar Blue reduction for the SAg and BT systems. For PBMC viability (referred to as PBMC Cytotoxicity within the assay endpoint names), cells were plated (75,000/well in a 96-well plate) and then chemical samples added for 1 h before addition of activators, SEB and TSST-1 (20 ng/mL final concentration each). Cells were incubated for 90 h. Then, Alamar Blue (20 uL/well) (Invitrogen, Cat DAL1100) was added for 6 h, and the plates were read with a fluorescence microplate reader at 546/580 nm (excitation/emission). For PBMC proliferation, cells were plated and activated as above but incubated for only 16 h prior to addition of Alamar Blue. Plates were read after 6 h.", "values": [
      {"smiles": "C[Si](C)(C)C(F)(F)C(F)(F)C(F)(F)F", "outcome": "inactive"},
      {"smiles": "FC(F)(F)COC(OCC(F)(F)F)OCC(F)(F)F", "outcome": "inactive"},
      {"smiles": "FC(F)(F)C(F)(F)C(F)(F)C(F)(F)C(F)(F)C(F)(F)I", "outcome": "inactive"},
      {"smiles": "OCCC(F)(F)C(F)(F)C(F)(F)C(F)(F)F", "outcome": "inactive"},
      {"smiles": "FC(F)C(F)(F)COCC1CO1", "note": "(stereo not given)", "outcome": "inactive"},
      {"smiles": "O=C(Cl)C(F)(F)C(F)(F)C(F)(F)C(=O)Cl", "outcome": "inactive"},
      {"smiles": "OC(O)(C(F)C(O)(O)C(F)(F)F)C(F)(F)F", "AC50": "25 µM (active) and 22.2 µM (active)"},
      {"smiles": "FC(F)=C(F)C(F)(F)C(F)(F)C(F)(F)C(F)(F)C(F)(F)C(F)(F)F", "outcome": "inactive"},
      {"smiles": "NCC(F)(F)C(F)(F)C(F)(F)C(F)(F)F", "outcome": "inactive"},
      {"smiles": "O=S(=O)(O)CCC(F)(F)C(F)(F)C(F)(F)C(F)(F)C(F)(F)C(F)(F)F", "outcome": "inactive"}
    ]}
  ]
}
